The text below walks through data of PubChem BioAssay AID1416 (The Scripps Research Institute Molecular Screening Center, 2008).

Structures are written as SMILES. Out of some 220,000 compounds screened, about 370 (0.17%) were called active. The sample as a whole holds a higher share of actives than the screen did. A number with no mark means an inactive call.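 The calls were made as follows: active = inhibition above the mean inhibition of all tested compounds plus 3 SD, set separately per screening campaign (cut at about 2.9% in these data); inactive = the rest.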

By inhibition is commonly meant the drop in the measured response relative to a control, in per cent.

Sequence of Eukaryotic translation initiation factor 2-alpha kinase 3 (Homo sapiens) (Q9NZJ5 whole entry, looked up, the tested form may be a part): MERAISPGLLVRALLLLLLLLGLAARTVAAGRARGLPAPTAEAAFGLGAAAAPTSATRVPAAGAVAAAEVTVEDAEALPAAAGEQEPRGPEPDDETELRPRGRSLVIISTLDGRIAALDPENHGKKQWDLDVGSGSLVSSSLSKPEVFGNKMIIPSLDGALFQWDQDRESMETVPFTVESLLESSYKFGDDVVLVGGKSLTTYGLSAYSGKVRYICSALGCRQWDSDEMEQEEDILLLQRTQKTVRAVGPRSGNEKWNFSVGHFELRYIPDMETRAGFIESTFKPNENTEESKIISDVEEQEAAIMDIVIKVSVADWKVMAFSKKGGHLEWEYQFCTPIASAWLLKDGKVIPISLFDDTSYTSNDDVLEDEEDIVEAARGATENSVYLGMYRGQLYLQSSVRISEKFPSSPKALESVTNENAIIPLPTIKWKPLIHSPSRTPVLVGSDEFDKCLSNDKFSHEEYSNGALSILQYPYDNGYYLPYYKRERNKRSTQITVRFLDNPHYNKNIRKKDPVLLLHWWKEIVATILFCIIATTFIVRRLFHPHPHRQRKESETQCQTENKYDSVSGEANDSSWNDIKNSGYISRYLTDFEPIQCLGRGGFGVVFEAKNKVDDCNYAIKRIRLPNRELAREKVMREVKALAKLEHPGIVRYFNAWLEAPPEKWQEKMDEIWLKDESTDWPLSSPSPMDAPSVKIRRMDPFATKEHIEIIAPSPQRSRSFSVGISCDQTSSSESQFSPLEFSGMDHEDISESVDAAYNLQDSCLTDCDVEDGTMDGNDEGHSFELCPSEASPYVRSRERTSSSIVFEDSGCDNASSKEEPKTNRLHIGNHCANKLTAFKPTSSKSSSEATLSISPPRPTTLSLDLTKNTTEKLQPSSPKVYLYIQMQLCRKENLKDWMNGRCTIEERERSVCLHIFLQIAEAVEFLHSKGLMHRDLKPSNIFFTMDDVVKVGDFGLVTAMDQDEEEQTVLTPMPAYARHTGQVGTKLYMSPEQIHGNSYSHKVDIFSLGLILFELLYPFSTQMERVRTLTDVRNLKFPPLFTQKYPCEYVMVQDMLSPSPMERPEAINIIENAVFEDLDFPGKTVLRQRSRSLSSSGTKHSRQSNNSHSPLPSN

This experiment concerns the target Eukaryotic translation initiation factor 2-alpha kinase 3 (Homo sapiens) (UniProt Q9NZJ5). Nature of the experiment: SEAP translation reporter rise after PERK-DD activation – CHO PERK-DD cells, SEAP luminescence, HTS, PERK inhibitor project, primary screen (AID 1416).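 Also: PERK kinase domain activated by AP20187 dimerizer at 100 nM; 0% = DMSO with dimerizer and 100% = rapamycin at 8.4 µM.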 The note with it: CHO PERK-DD fusion, at 5.6 µM, stronger effect = higher value.
As to `CC(=O)C1(C)N(O)C(C)(C)C(c2cccs2)=[N+]1[O-]` (centres undefined), the inhibition is 0.19%.

On to `O=C(O)COc1nsnc1N1CCOCC1`, for which the inhibition was 2.98% (active).

`Cc1cc(/C=N/NC(=O)CC2(C)OCCO2)c(C)n1-c1ccc(Cl)c(Cl)c1`: the inhibition is -0.35%.

For `O=[N+]([O-])c1ccc(NCCCO)c(C(F)(F)F)c1`, the inhibition is 0.52%.

On to `O=C(Nc1ccc2cn[nH]c2c1)c1ccc(S(=O)(=O)N2CCOCC2)cc1`, for which the inhibition is 1.2%.

Turning to `CC1CC(=S)Nc2ccccc2N1Cc1ccccc1` (centres undefined), the inhibition is 0.04%.

As to `COc1ccc(NC(=S)Nc2ccc(S(N)(=O)=O)cc2)c(C)c1`, the inhibition was 1.02%.

As to `CCOC(=O)Cc1cc(=O)[nH]c(=O)[nH]1`, the inhibition is 1.51%.

Turning to `COC(=O)C1=C(C)NC(=O)CC1c1ccccc1OC` (centres undefined), the inhibition was 0.25%.

Consider `O=C1C(Cc2ccc(O)cc2)NC(=S)N1Cc1ccccc1` (centres undefined), for which the inhibition was 3.13% (active).

Take `CN(C)S(=O)(=O)c1cccc(NC(=S)NCc2ccc3c(c2)OCO3)c1`: the inhibition is -0.05%.

Take `COc1ccc2[nH]c(=S)cc(C)c2c1`: the inhibition is 3.26% (active).

As to `CC(=O)NC(Cc1ccc(F)c(F)c1)C(=O)NC1CCN(C(=O)c2ccc(C)cc2)CC1` (centres undefined), the inhibition was 0.06%.

Turning to `Cc1ccc(S(=O)(=O)N(Cc2ccc(Cl)cc2)c2ccccc2C(=O)NCc2cccnc2)cc1`, the inhibition is -0.82%.

`N#Cc1c(NC(=O)c2ccc(N3CCOCC3)c([N+](=O)[O-])c2)sc2c1CCCC2`: the inhibition was 0.19%.

As for `CC(C)C[C@H](NC(=O)NCCc1ccc(Cl)cc1)C(=O)O`, the inhibition was 3.16% (active).

In the case of `NC(=O)Cc1ccc2sc(-c3ccccc3)nc2c1`, the inhibition is 0%.

With `Cc1cc(S(=O)(=O)NC2CCCCC2)ccc1OCC(=O)NCc1cccnc1`, the inhibition was 0.23%.

Turning to `C[C@H](NC(=O)NCCc1ccccc1)C(=O)O`, the inhibition was 1.63%.

Take `Cc1ccc(C(C)(C)C)c(OCCCCN2CCCC2)c1`: the inhibition is -1.02%.

For `COc1ccc(-n2c(C)nc3c(cnn3-c3ccccc3)c2=O)cc1`, the inhibition was -0.16%.

As for `NCC(=O)c1cccc2ccc[n+]([O-])c12`, the inhibition is -0.12%.

Consider `CC(C)N(C(=O)CSc1nc(COc2ccccc2)nc2ccccc12)C(C)C`, for which the inhibition is 0.48%.

Take `Cc1c(-c2ccccc2)cn2c1-c1ccc(C)n1CC2`: the inhibition is 0.83%.
